Source: the supplement of paper PMC6607015
Structures can show the parent of a compound that is named as a salt.

How the values were obtained:
Conditions in all cases: compound concentration in added solution (µM; 5 µl added to 20 µl cells): 10; 18 h
A431 [1] = test: LBPA endosome anti-LBPA integrated intensity (sum per cell), Z-score; higher = more LBPA staining
Outline: (§1)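 Per-cell integrated LBPA or filipin intensity, whole-cell or within LBPA endosomes, is expressed as Z-scores normalised in AcuityXpress. HeLa MZ or A431 cells, 3,500 per well in 20 µl, sat on 5 µl of 10 µM compound solution in duplicate 384-well imaging plates for 18 h. They were then fixed in 4% PFA, stained, imaged in four 20× fields per well and segmented using MetaXpress.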

HeLa MZ [2] = test: as above
Outline: as §1

A431 [3] = test: whole-cell filipin (free cholesterol) integrated intensity, Z-score; higher = more cholesterol staining
Outline: as §1

HeLa MZ [4] = test: as above
Outline: as §1

A431 [5] = test: filipin (cholesterol) integrated intensity within LBPA endosomes, Z-score; higher = more cholesterol in LBPA endosomes
Outline: as §1

HeLa MZ [6] = test: as above
Outline: as §1

For `COc1ccccc1N1CCN(CCCCNC(=O)c2ccc3ccccc3c2)CC1`, the “LBPA endosome anti-LBPA integrated intensity (z-score)” value (A431 [1]) was 2.82, the “LBPA endosome anti-LBPA integrated intensity (z-score)” value (HeLa MZ [2]) was 1.25 and the “whole-cell filipin (z-score)” value (A431 [3]) was 2.45. For the same compound, the “whole-cell filipin (z-score)” value (HeLa MZ [4]) was 2.22, the “filipin (z-score)” value (A431 [5]) was 2.37 and the “filipin (z-score)” value (HeLa MZ [6]) was 3.33.
In the case of `CNC(=C[N+](=O)[O-])NCCSCc1csc(CN(C)C)n1` [Nizatidine], the “LBPA endosome anti-LBPA integrated intensity (z-score)” value (A431 [1]) is reported as -0.247, the “LBPA endosome anti-LBPA integrated intensity (z-score)” value (HeLa MZ [2]) is reported as -0.223 and the “whole-cell filipin (z-score)” value (A431 [3]) is reported as 0.149. For the same compound, the “whole-cell filipin (z-score)” value (HeLa MZ [4]) was -0.639, the “filipin (z-score)” value (A431 [5]) was -0.347 and the “filipin (z-score)” value (HeLa MZ [6]) was -0.405.
With `NCCc1cc[nH]n1` [Betazole hydrochloride] the “LBPA endosome anti-LBPA integrated intensity (z-score)” value (A431 [1]) was -0.528, the “LBPA endosome anti-LBPA integrated intensity (z-score)” value (HeLa MZ [2]) was 0.0261 and the “whole-cell filipin (z-score)” value (A431 [3]) was -0.472. The “whole-cell filipin (z-score)” value (HeLa MZ [4]) was -0.657, the “filipin (z-score)” value (A431 [5]) was -0.476 and the “filipin (z-score)” value (HeLa MZ [6]) was -0.51.
With `C[C@]12CC[C@H]3C(=CCc4cc(O)ccc43)[C@@H]1CCC2=O` [Equilin] the “LBPA endosome anti-LBPA integrated intensity (z-score)” value (A431 [1]) was -0.185, the “LBPA endosome anti-LBPA integrated intensity (z-score)” value (HeLa MZ [2]) was 0.864 and the “whole-cell filipin (z-score)” value (A431 [3]) was -0.0277. For the same compound, the “whole-cell filipin (z-score)” value (HeLa MZ [4]) was 0.614, the “filipin (z-score)” value (A431 [5]) was -0.251 and the “filipin (z-score)” value (HeLa MZ [6]) was 0.186.
For `CC(=O)OC(C)C[N+](C)(C)C` (stereo not drawn) [Methacholine chloride], the “LBPA endosome anti-LBPA integrated intensity (z-score)” value (A431 [1]) was -0.38, the “LBPA endosome anti-LBPA integrated intensity (z-score)” value (HeLa MZ [2]) was 0.107 and the “whole-cell filipin (z-score)” value (A431 [3]) was -0.0801. For the same compound, the “whole-cell filipin (z-score)” value (HeLa MZ [4]) was -0.293, the “filipin (z-score)” value (A431 [5]) was -0.383 and the “filipin (z-score)” value (HeLa MZ [6]) was -0.341.
With `Nc1ccc(S(=O)(=O)Nc2ccc(Cl)nn2)cc1` [Sulfachloropyridazine] the “LBPA endosome anti-LBPA integrated intensity (z-score)” value (A431 [1]) was -0.463, the “LBPA endosome anti-LBPA integrated intensity (z-score)” value (HeLa MZ [2]) was -0.899 and the “whole-cell filipin (z-score)” value (A431 [3]) was -0.227. The “whole-cell filipin (z-score)” value (HeLa MZ [4]) was -0.78, the “filipin (z-score)” value (A431 [5]) was -0.494 and the “filipin (z-score)” value (HeLa MZ [6]) was -0.56.
For `C[C@@H]1C[C@H]2[C@@H]3C[C@H](F)C4=CC(=O)C=C[C@]4(C)[C@@]3(Cl)[C@@H](O)C[C@]2(C)[C@H]1C(=O)COC(=O)C(C)(C)C` [Clocortolone pivalate], the “LBPA endosome anti-LBPA integrated intensity (z-score)” value (A431 [1]) was -0.276, the “LBPA endosome anti-LBPA integrated intensity (z-score)” value (HeLa MZ [2]) was -1.1 and the “whole-cell filipin (z-score)” value (A431 [3]) was -0.183. The “whole-cell filipin (z-score)” value (HeLa MZ [4]) was -0.473, the “filipin (z-score)” value (A431 [5]) was -0.253 and the “filipin (z-score)” value (HeLa MZ [6]) was -0.536.
For `CS(=O)(=O)c1ccc([C@@H](O)[C@@H](CF)NC(=O)C(Cl)Cl)cc1` [Florfenicol], the “LBPA endosome anti-LBPA integrated intensity (z-score)” value (A431 [1]) was -0.565, the “LBPA endosome anti-LBPA integrated intensity (z-score)” value (HeLa MZ [2]) was -1.2 and the “whole-cell filipin (z-score)” value (A431 [3]) was -0.505. The “whole-cell filipin (z-score)” value (HeLa MZ [4]) was -0.36, the “filipin (z-score)” value (A431 [5]) was -0.528 and the “filipin (z-score)” value (HeLa MZ [6]) was -0.651.
With `CN(C)[C@@H]1C(O)=C(C(N)=O)C(=O)[C@@]2(O)C(O)=C3C(=O)c4c(O)cccc4[C@@](C)(O)[C@H]3C[C@@H]12` [Tetracycline hydrochloride] the “LBPA endosome anti-LBPA integrated intensity (z-score)” value (A431 [1]) was -0.508, the “LBPA endosome anti-LBPA integrated intensity (z-score)” value (HeLa MZ [2]) was 0.0873 and the “whole-cell filipin (z-score)” value (A431 [3]) was -0.872. For the same compound, the “whole-cell filipin (z-score)” value (HeLa MZ [4]) was -0.867, the “filipin (z-score)” value (A431 [5]) was -0.521 and the “filipin (z-score)” value (HeLa MZ [6]) was -0.698.
`CO[C@@H]1[C@@H](OC(N)=O)[C@@H](O)[C@H](Oc2ccc3c(O)c(NC(=O)c4ccc(O)c(CC=C(C)C)c4)c(=O)oc3c2C)OC1(C)C` [Novobiocin sodium salt] was tested, and the “LBPA endosome anti-LBPA integrated intensity (z-score)” value (A431 [1]) was -0.507, the “LBPA endosome anti-LBPA integrated intensity (z-score)” value (HeLa MZ [2]) was -0.477 and the “whole-cell filipin (z-score)” value (A431 [3]) was -0.352. For the same compound, the “whole-cell filipin (z-score)” value (HeLa MZ [4]) was -0.602, the “filipin (z-score)” value (A431 [5]) was -0.469 and the “filipin (z-score)” value (HeLa MZ [6]) was -0.462.
With `O=C(CCCN1CCC(O)(c2ccc(Br)cc2)CC1)c1ccc(F)cc1` [Bromperidol] the “LBPA endosome anti-LBPA integrated intensity (z-score)” value (A431 [1]) was 2.59, the “LBPA endosome anti-LBPA integrated intensity (z-score)” value (HeLa MZ [2]) was 2.09 and the “whole-cell filipin (z-score)” value (A431 [3]) was 1.76. The “whole-cell filipin (z-score)” value (HeLa MZ [4]) was 1.12, the “filipin (z-score)” value (A431 [5]) was 2.09 and the “filipin (z-score)” value (HeLa MZ [6]) was 1.82.
For `C[C@@H](O)[C@H]1C(=O)N2C(C(=O)O)=C(S[C@@H]3CN[C@H](C(=O)N(C)C)C3)[C@H](C)[C@H]12` [Meropenem], the “LBPA endosome anti-LBPA integrated intensity (z-score)” value (A431 [1]) was -0.501, the “LBPA endosome anti-LBPA integrated intensity (z-score)” value (HeLa MZ [2]) was -0.52 and the “whole-cell filipin (z-score)” value (A431 [3]) was 0.0963. The “whole-cell filipin (z-score)” value (HeLa MZ [4]) was -0.649, the “filipin (z-score)” value (A431 [5]) was -0.531 and the “filipin (z-score)” value (HeLa MZ [6]) was -0.725.
In the case of `NC(CO)C(=O)NNCc1ccc(O)c(O)c1O` (stereo not drawn) [Benserazide hydrochloride], the “LBPA endosome anti-LBPA integrated intensity (z-score)” value (A431 [1]) is reported as -0.379, the “LBPA endosome anti-LBPA integrated intensity (z-score)” value (HeLa MZ [2]) is reported as 0.144 and the “whole-cell filipin (z-score)” value (A431 [3]) is reported as -0.376. The “whole-cell filipin (z-score)” value (HeLa MZ [4]) was -0.254, the “filipin (z-score)” value (A431 [5]) was -0.42 and the “filipin (z-score)” value (HeLa MZ [6]) was -0.5.
With `O=C1Cc2cc(CCN3CCN(c4nsc5ccccc45)CC3)c(Cl)cc2N1` [Ziprasidone  Hydrochloride] the “LBPA endosome anti-LBPA integrated intensity (z-score)” value (A431 [1]) was 1.04, the “LBPA endosome anti-LBPA integrated intensity (z-score)” value (HeLa MZ [2]) was 1.09 and the “whole-cell filipin (z-score)” value (A431 [3]) was 0.285. For the same compound, the “whole-cell filipin (z-score)” value (HeLa MZ [4]) was 0.974, the “filipin (z-score)” value (A431 [5]) was 0.571 and the “filipin (z-score)” value (HeLa MZ [6]) was 1.31.
`CC[C@H](C)C(=O)O[C@H]1CCC=C2C=C[C@H](C)[C@H](CC[C@@H]3C[C@@H](O)CC(=O)O3)[C@H]21` [Mevastatin] was tested, and the “LBPA endosome anti-LBPA integrated intensity (z-score)” value (A431 [1]) was -1.03, the “LBPA endosome anti-LBPA integrated intensity (z-score)” value (HeLa MZ [2]) was -2.17 and the “whole-cell filipin (z-score)” value (A431 [3]) was -1. The “whole-cell filipin (z-score)” value (HeLa MZ [4]) was -0.345, the “filipin (z-score)” value (A431 [5]) was -0.746 and the “filipin (z-score)” value (HeLa MZ [6]) was -0.0775.
With `OC(CCN1CCCCC1)(c1ccccc1)C1CCCCC1` (stereo not drawn) [Trihexyphenidyl-D,L Hydrochloride] the “LBPA endosome anti-LBPA integrated intensity (z-score)” value (A431 [1]) was 1.27, the “LBPA endosome anti-LBPA integrated intensity (z-score)” value (HeLa MZ [2]) was 1.51 and the “whole-cell filipin (z-score)” value (A431 [3]) was 0.138. The “whole-cell filipin (z-score)” value (HeLa MZ [4]) was -0.301, the “filipin (z-score)” value (A431 [5]) was 0.357 and the “filipin (z-score)” value (HeLa MZ [6]) was 0.149.
In the case of `CCCNC(=O)NS(=O)(=O)c1ccc(Cl)cc1` [Chlorpropamide], the “LBPA endosome anti-LBPA integrated intensity (z-score)” value (A431 [1]) is reported as -0.658, the “LBPA endosome anti-LBPA integrated intensity (z-score)” value (HeLa MZ [2]) is reported as -1.65 and the “whole-cell filipin (z-score)” value (A431 [3]) is reported as -0.845. For the same compound, the “whole-cell filipin (z-score)” value (HeLa MZ [4]) was -0.558, the “filipin (z-score)” value (A431 [5]) was -0.591 and the “filipin (z-score)” value (HeLa MZ [6]) was -0.571.
With `CN1CCN2c3ncccc3Cc3ccccc3C2C1` (stereo not drawn) [Mirtazapine] the “LBPA endosome anti-LBPA integrated intensity (z-score)” value (A431 [1]) was -0.296, the “LBPA endosome anti-LBPA integrated intensity (z-score)” value (HeLa MZ [2]) was 0.0872 and the “whole-cell filipin (z-score)” value (A431 [3]) was -0.206. For the same compound, the “whole-cell filipin (z-score)” value (HeLa MZ [4]) was 0.74, the “filipin (z-score)” value (A431 [5]) was -0.391 and the “filipin (z-score)” value (HeLa MZ [6]) was 0.392.
